Experimental data reported in PubChem BioAssay (NCATS).
Where “and” joins values, the source holds several entries; their conditions need not be identical. Equal entries are not always repeated. Values without a mark were called inactive. Inconclusive results are not listed. A call without a number means that no potency is given here. Calls of active or inactive are those of the source. Unless noted, calls follow the shape of the dose curve; as a rule, active = well fitted curve in the direction sought with a large enough effect; inconclusive = small, poorly fitted or top-dose-only effect, or another doubt; inactive = no such curve, though single readings can be large; an effect the other way counts as inactive or inconclusive.

Assays:
[1] = Cell Viability - SK-N-SH (AID 435; calls by dose curve;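 also: potency is read from the fitted curve at half-maximal effect; compound exposure lasted 40 h at 37 °C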); conditions: SK-N-SH neuroblastoma cell viability qHTS
Summary of the method: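 Luminescent ATP signal served as the viability read-out after 40 hours of compound treatment of human neuroblastoma SK-N-SH cells. Concentration-response data, scaled between DMSO and 100 uM tamoxifen, gave AC50 values by standard Hill modeling.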

[2] = Cell Viability - HUV-EC-C (AID 542); conditions: HUV-EC-C endothelial cell viability, qHTS; series mostly up to 92.2 µM; also: nearly all actives have a fitted effect of over 35% in size
Summary of the method: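 Decrease in cellular ATP, quantified by luciferase luminescence, reflects toxicity in normal human vascular endothelial HUV-EC-C cells given compound for 40 hr in complete culture medium. Values are AC50s from concentration-response curves.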

[3] = Cell Viability - SH-SY5Y (AID 544); conditions: SH-SY5Y neuroblastoma cell viability; viability change, negative = cytotoxic: at 92.2 µM (top of the series); also: nearly all actives have a fitted effect of over 55% in size
Summary of the method: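 Cytotoxicity is scored as a concentration-dependent fall in intracellular ATP in human SH-SY5Y cells treated 40 hr in complete culture medium. Potency is expressed as AC50 from a Hill equation fit.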

[4] = Cell Viability - Renal Proximal Tubule (AID 545); conditions: renal proximal tubule cells viability; series mostly up to 91.7 µM; also: nearly all actives have a fitted effect of over 40% in size
Summary of the method: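 Luminescent ATP signal (CellTiter-Glo) served as the viability read-out after 40 hr compound exposure of freshly isolated rat proximal tubule cells at 37 °C. Concentration-dependent ATP loss was fitted with the Hill equation to give AC50.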

[5] = Cellular Toxicity (caspase-3) H-4-II-E (AID 663); conditions: H-4-II-E rat hepatoma; Potency: caspase-3 activation; series mostly up to 92.2 µM
Summary of the method: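 Apoptosis induction is scored as increased luminescence from caspase 3/7 substrate cleavage in rat hepatoma H-4-II-E cells exposed to compound for 16 hr. Activity is scaled between DMSO and 100 uM tamoxifen.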

[6] = Cell Viability - LYMP2-023 (AID 975); conditions: LYMP2-023 lymphoblastoid cell viability; series mostly up to 92.2 µM;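 also: cellular ATP measured by luciferase luminescence as viability proxy; cells exposed to compound for 24 hours at 37 °C; nearly all actives have a fitted effect of over 55% in size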
Summary of the method: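 Concentration-dependent drop in intracellular ATP measures acute cytotoxicity in a human lymphoblastoid line treated for 24 hours in complete culture medium. AC50 values are taken from Hill-equation fits of qHTS data.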

[7] = Cell Viability - LYMP2-006 (AID 978); conditions: LYMP2-006 lymphoblastoid cell viability, qHTS; series mostly up to 92.2 µM;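 also: cells exposed to compound for 24 hours; nearly all actives have a fitted effect of over 60% in size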
Summary of the method: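 Cells are seeded at 2500 per well and rested 5 hr at 37 C. Compounds are added across a concentration series for 24 hr at 37 C, after which ATP is quantified by luciferase luminescence.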

[8] = Cell Viability - LYMP2-010 (AID 981); conditions: LYMP2-010 lymphoblastoid cell viability, qHTS; series mostly up to 92.2 µM;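 also: cells exposed to compound for 24 hours at 37 °C; nearly all actives have a fitted effect of over 55% in size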
Summary of the method: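 Acute toxicity is scored as a concentration-dependent loss of cellular ATP in human lymphoblastoid cells after 24 hr compound exposure in complete medium. Tetraoctylammonium bromide is the positive control.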

[9] = Cell Viability - LYMP2-020 (AID 986); conditions: series mostly up to 92.2 µM;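 also: cells exposed to compound for 24 h at 37 °C; nearly all actives have a fitted effect of over 55% in size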
Summary of the method: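 Acute cytotoxicity in a human lymphoblastoid line is scored as a concentration-dependent fall in cellular ATP after 24 hr at 37 C in complete medium. The positive control is tetraoctylammonium bromide, and potency is given as Hill-fit AC50.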

[10] = Cell Viability - LYMP1-002 - Assay at 24 hr (AID 993); conditions: LYMP1-002 lymphoblastoid cells viability; series mostly up to 92.2 µM
Summary of the method: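 qHTS, LYMP1-002 lymphoblastoid, 24 h cpd, 37 C, CellTiter-Glo ATP luminescence; AC50 via Hill eq.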

[11] = target: Peroxisome proliferator-activated receptor gamma (Homo sapiens) (UniProt P37231); experiment: qHTS assay for small molecule agonists of peroxisome proliferator-activated receptor gamma signaling (AID 588536; active = well fitted curve in the direction sought with a large enough effect in the signal ratio, with a control signal flat, not every such curve was filed as active; the % refers to the signal ratio); conditions: HEK293 PPARg-UAS-bla, beta-lactamase ratio, 16 h, percent of rosiglitazone response, DMSO as zero; series mostly up to 76.7 µM
Summary of the method: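 Ratiometric blue/green fluorescence (405 nm excitation; 460 and 530 nm emission) from CCF4-loaded HEK293 reporter cells serves as signal. Exposure to test compounds lasts 16 h at 37 C in medium containing 1% charcoal/dextran-treated serum.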

[12] = target: Retinoic acid receptor RXR-alpha (Homo sapiens) (UniProt P19793); experiment: qHTS assay for small molecule antagonists of retinoid X receptor alpha signaling (AID 588546; active = well fitted inhibition curve with a large enough effect in the signal ratio, with a control signal flat, not every such curve was filed as active; the % refers to the signal ratio;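 also: cells stimulated with 9-cis-retinoic acid as agonist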); conditions: HEK293T RXRa-UAS-bla, beta-lactamase ratio, antagonist mode
Summary of the method: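 Beta-lactamase reporter inhibition, read as CCF4 fluorescence ratio (ex 405, em 460/530 nm) after 2 h at RT. HEK293T UAS-bla cells, 2500/well, were stimulated with 9-cis-RA at 500 or 100 nM final alongside test compound for 18 h at 37 C.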

[13] = qHTS assay for small molecule activators of the nuclear factor-kappa B (NF-kB) signaling pathway (AID 651749; active = well fitted activation curve with a large enough effect in the signal ratio; the % refers to the signal ratio); conditions: NF-kB-bla ME-180 cells, beta-lactamase FRET ratio, 16 h; active compounds read high
Summary of the method: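 Stably transfected ME-180 line; NF-kB response element upstream of beta-lactamase. Treatment: compound or DMSO, 16 hr. Detection: fluorescent FRET substrate.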

[14] = qHTS assay for small molecule disruptors of the mitochondrial membrane potential - 1 hr assay (AID 651754; calls by dose curve; also: nearly all actives have a fitted effect of over 35% in size; also: potency is read from the fitted curve at half-maximal effect); conditions: series mostly up to 92.2 µM
Summary of the method: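 Steps: seed HepG2 cells and let attach overnight; pin-transfer compound or vehicle; incubate 1 hr at 37C; add Mito-MPS dye for 30 min; read two-channel fluorescence for monomer and aggregate forms.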

[15] = qHTS assay for small molecule agonists of the antioxidant response element (ARE) signaling pathway measured by Nrf2-dependant transcriptional activity (AID 720636; active = well fitted curve in the direction sought with a large enough effect in the repeat runs; an effect the other way counts as inactive or inconclusive;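 also: HepG2 cells with an ARE-driven luciferase reporter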); conditions: ARE-luc HepG2, Nrf2 luciferase reporter, 16 h; series mostly up to 92.4 µM
Summary of the method: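 We exposed ARE-luc HepG2 cells, seeded in assay medium with 1% dialyzed FBS and allowed 6 hr to adhere, to test compounds overnight (16 hr, 37 C) before measuring luciferase with ONE-Glo.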

[16] = qHTS assay for cell viability of HEK293 cells (AID 743288); conditions: ATP luminescence (CellTiter-Glo), 18 h, active compounds read low; also: nearly all actives have a fitted effect of over 50% in size
Summary of the method: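 HEK293 parental, 2,000 cells/well; ≥5 h pre-incubation 37 C; pintool compound addition; 18 h, 37 C; CellTiter-Glo 30 min RT; luminescence read.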

[17] = Cell Viability - H-4-II-E (AID 543); conditions: H-4-II-E rat hepatoma viability; series mostly up to 92.2 µM; also: nearly all actives have a fitted effect of over 35% in size
Summary of the method: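 Here, cytotoxicity is measured in the rat hepatoma line H-4-II-E as loss of intracellular ATP after 40 hr compound treatment, detected by luciferase luminescence.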

[18] = Cell Viability - LYMP2-001 (AID 921); conditions: LYMP2-001 lymphoblastoid cell viability; series mostly up to 92.2 µM;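 also: cells exposed to compound for 24 h at 37 °C; nearly all actives have a fitted effect of over 70% in size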
Summary of the method: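 Steps: seed 2500 lymphoblastoid cells/well; 5 hr, 37 C; add compound; 24 hr, 37 C; CellTiter-Glo reagent, 30 min room temperature; read luminescence. Concentration-response modeled by Hill equation for AC50.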

[19] = Cell Viability - LYMP2-019 (AID 973); conditions: LYMP2-019 lymphoblastoid cell line viability; series mostly up to 92.2 µM
Summary of the method: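 Cells plated at 2500/well and allowed 5 hr at 37 C before compound addition. After 24 hr incubation, CellTiter-Glo reagent was added, plates sat 30 min at room temperature, and luminescence was recorded.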

[20] = Cell Viability - LYMP2-012 (AID 982); conditions: LYMP2-012 lymphoblastoid cell viability qHTS; series mostly up to 92.2 µM

Sequence of Retinoic acid receptor RXR-alpha (Homo sapiens) (P19793 whole entry, looked up): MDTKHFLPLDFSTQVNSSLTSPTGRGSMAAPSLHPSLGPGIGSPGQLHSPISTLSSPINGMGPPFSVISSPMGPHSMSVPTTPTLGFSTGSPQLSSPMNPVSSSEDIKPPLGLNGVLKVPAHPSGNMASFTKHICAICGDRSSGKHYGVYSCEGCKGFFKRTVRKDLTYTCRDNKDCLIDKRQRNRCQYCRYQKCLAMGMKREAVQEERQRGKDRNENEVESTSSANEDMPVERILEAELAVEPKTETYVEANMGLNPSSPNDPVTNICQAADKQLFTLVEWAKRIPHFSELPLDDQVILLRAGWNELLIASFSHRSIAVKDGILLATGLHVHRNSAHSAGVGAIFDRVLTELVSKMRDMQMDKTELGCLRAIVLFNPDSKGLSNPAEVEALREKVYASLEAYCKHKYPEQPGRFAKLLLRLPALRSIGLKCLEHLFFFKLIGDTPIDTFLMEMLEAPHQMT
Sequence of Peroxisome proliferator-activated receptor gamma (Homo sapiens) (P37231 whole entry, looked up): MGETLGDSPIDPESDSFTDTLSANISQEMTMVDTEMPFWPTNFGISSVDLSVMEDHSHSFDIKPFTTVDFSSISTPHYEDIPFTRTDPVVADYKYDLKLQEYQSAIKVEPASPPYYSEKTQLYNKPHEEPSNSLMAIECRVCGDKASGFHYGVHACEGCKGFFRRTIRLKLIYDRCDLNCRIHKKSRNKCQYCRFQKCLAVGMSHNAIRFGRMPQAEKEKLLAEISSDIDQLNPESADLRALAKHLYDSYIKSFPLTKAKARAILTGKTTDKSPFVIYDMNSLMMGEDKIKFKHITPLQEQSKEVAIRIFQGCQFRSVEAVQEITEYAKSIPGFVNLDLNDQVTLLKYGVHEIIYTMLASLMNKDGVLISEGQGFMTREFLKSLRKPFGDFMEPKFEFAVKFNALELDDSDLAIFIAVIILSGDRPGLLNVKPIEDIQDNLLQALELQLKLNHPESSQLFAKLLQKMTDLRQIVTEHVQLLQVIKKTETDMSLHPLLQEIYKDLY

| Structure (SMILES) | Potency [1] [µM] | Potency [2] | Potency [3] | outcome [4] | Potency [5] | Potency [6] | Potency [7] | Potency [8] | Potency [9] | Potency [10] | outcome [11] | max response [12] | activation [13] | Potency [14] | Potency [15] | max response [16] | Potency [17] | Potency [18] | Potency [19] | Potency [20] |
| --- | --- | --- | --- | --- | --- | --- | --- | --- | --- | --- | --- | --- | --- | --- | --- | --- | --- | --- | --- | --- |
| Cc1cccc(N)c1C | > 92 | inactive | inactive | inactive | inactive | inactive | inactive | inactive | inactive | inactive | inactive | 13.5% | -0.847% | inactive | inactive | -7.16% | – | – | – | – |
| ClC(Cl)(Cl)C(Cl)(Cl)Cl | > 92 | inactive | inactive | inactive | inactive | inactive | inactive | inactive | inactive | inactive | inactive | 8.66% | 0.631% | inactive | inactive | 3.22% | inactive | inactive | – | – |
| N#CC(Br)Br | – | – | – | – | inactive | – | – | – | – | – | inactive | 18.7% | -1.36% | inactive | inactive | -22.9% | – | inactive | – | – |
| Cl/C=C/Cl | – | inactive | inactive | inactive | inactive | inactive | inactive | inactive | inactive | inactive | – | 6.16% | -1.04% | – | inactive | – | – | – | inactive | inactive |
| Clc1cccc(Cl)c1Cl | – | inactive | inactive | inactive | inactive | inactive | inactive | inactive | inactive | inactive | inactive | 1.17% and -4.41% | -0.304% and 0.362% | inactive | inactive | -5.25% and -0.775% | inactive | inactive | – | – |
| Cc1cc(-c2cc(C)c(N)c(C)c2)cc(C)c1N | > 92 | inactive | inactive | inactive | – | – | – | – | inactive | inactive | inactive | -4.04% | 0.737% | – | inactive | 7.5% | inactive | inactive | inactive | inactive |
| O=[N+]([O-])c1ccccc1CCl | > 92 | inactive | – | inactive | inactive | inactive | – | – | – | inactive | inactive | -4.02% | 0.905% | inactive | inactive | – | – | – | – | inactive |
| c1ccc2c(c1)CCNC2 | > 92 | inactive | inactive | inactive | inactive | inactive | inactive | inactive | inactive | inactive | inactive | 19.2% | 0.526% | inactive | inactive | 1.81% | inactive | inactive | inactive | – |
| Oc1cc(Cl)c(Cl)c(Cl)c1Cl | – | – | – | – | – | inactive | – | inactive | – | – | – | – | – | – | inactive | -11.3% | – | – | inactive | – |
| Nc1c(Cl)cc([N+](=O)[O-])cc1Cl | > 92 | inactive | inactive | – | inactive | inactive | inactive | inactive | inactive | inactive | inactive | – | 0.598% and -4.6% | 29.8 µM (active) | inactive | – | – | inactive | – | inactive |
